Screening data (PubChem)
Rows were chosen to be rich in hits. Some 0.99% of all compounds tested hit in one or more screens of this group.
AmpC inh no detg: inhibitors of E. coli AmpC beta-lactamase without detergent; Potency, µM (doses to about 57.1 µM), usual class: inhibitors; AmpC nitrocefin hydrolysis, absorbance 480 nm, 0.0001% Triton; P00811; 330,000 tested, 0.52% active; note: nearly all actives have a fitted effect of over 20% in size
Target sequence (P00811 whole entry, looked up): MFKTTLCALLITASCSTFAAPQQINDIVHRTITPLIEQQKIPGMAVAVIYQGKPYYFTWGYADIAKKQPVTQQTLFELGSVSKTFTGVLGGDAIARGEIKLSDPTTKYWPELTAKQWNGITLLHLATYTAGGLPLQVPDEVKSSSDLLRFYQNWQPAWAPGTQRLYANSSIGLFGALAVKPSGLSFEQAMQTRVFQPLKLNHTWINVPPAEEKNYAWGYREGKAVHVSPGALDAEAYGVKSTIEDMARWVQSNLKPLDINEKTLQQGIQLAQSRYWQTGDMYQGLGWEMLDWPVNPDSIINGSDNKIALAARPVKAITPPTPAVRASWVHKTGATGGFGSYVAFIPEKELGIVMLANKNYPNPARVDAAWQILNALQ
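20 mM phosphate pH 7.0 + 0.01% (detergent screen) or 0.0001% Triton X-100; 5.3 nM AmpC reagent; cpd preinc 15 min RT; nitrocefin (800 uM stock) to start; A480 q20 s × 4 min; Activity was normalised to no-enzyme and no-compound control wells.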
NS1 function inh: inhibitors of influenza NS1 protein function; Potency, µM (highest dose often 46.1 µM); 270,000 tested, 0.4% active; AID 2326; calls by dose curve; note: actives are rising curves; nearly all actives have a fitted effect of over 50% in size
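OD600 was taken as the measure of yeast growth restored by compound in an NS1-expressing S. cerevisiae strain. Cells had been washed out of glucose medium and diluted 1:100 into galactose -URA medium, pH 6.0.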
SARS PLP yeast: blocks SARS-CoV papain-like protease in a yeast assay; S. cerevisiae expressing SARS-CoV PLpro, growth rescue; 330,000 tested, 0.19% active; Potency, µM (series often up to 32.9 µM), actives largely listed as activators; AID 485353; calls by dose curve; note: nearly all actives have a fitted effect of over 55% in size
AMA1-RON2 inh: AMA1-RON2 (P. falciparum) interaction inhibition. 360,000 tested, 0.2% active. AlphaScreen AMA1-biotinylated RON2 peptide binding. Potency, µM (series often up to 58.2 µM), most hits filed as inhibitors; note: nearly all actives have a fitted effect of over 45% in size
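AMA1 (3D7) with his tag at 25 nM final met compounds first, then biotinylated RON2 peptide at 25 nM; detection used donor plus acceptor beads, 10 µg/mL apiece, read by AlphaScreen after 30 min at room temperature.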
AmpC inh detg: AmpC beta-lactamase inhibition with detergent present; AmpC hydrolysis of nitrocefin, absorbance 480 nm, 0.01% Triton; Potency, µM (series often up to 114 µM), actives largely listed as inhibitors; AID 485294; P00811; 370,000 tested, 0.041% active; note: nearly all actives have a fitted effect of over 25% in size
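20 mM phosphate pH 7.0 + 0.01% (detergent screen) or 0.0001% Triton X-100; 5.3 nM AmpC reagent; cpd preinc 15 min RT; nitrocefin (800 uM stock) to start; A480 q20 s × 4 min; Activity was normalised to no-enzyme and no-compound control wells.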
Numbers stand for hits; [ ] = dose if it differs, or a comment. Unless noted, calls come from the whole dose curve; as a rule, active = well fitted curve in the direction sought with a large enough effect; inconclusive = small, poorly fitted or top-dose-only effect, or another doubt; inactive = no such curve, though single readings can be large; an effect the other way counts as inactive or inconclusive.

`CC1=C(C(=O)Nc2ccccc2C)C(c2cccnc2)n2nc(SCc3ccccc3F)nc2N1` (stereo not given) gave AmpC inh detg inactive.
CN(C)c1ccc(N=Nc2cccc3ccoc23)cc1 was read as AmpC inh no detg inactive, NS1 function inh inactive, SARS PLP yeast inactive, AMA1-RON2 inh 14µM and AmpC inh detg inactive.
Screening Cc1c(O)nc(SCC(=O)Nc2ccc3c4c(cccc24)CC3)n(-c2ccc(F)cc2)c1=O returned AmpC inh no detg 28.2µM, NS1 function inh inactive, SARS PLP yeast inactive, AMA1-RON2 inh inactive and AmpC inh detg inactive.
Screening O=C(O)c1cccc(-n2cccc2/C=C2/NC(=O)N(c3ccc(Cl)cc3)C2=O)c1 returned AmpC inh no detg 13µM, SARS PLP yeast inactive, AMA1-RON2 inh inconclusive and AmpC inh detg inactive.
Cc1ccc2c(c1)N(C(=O)c1ccco1)C(C)(C)c1ssc(=S)c1-2 was read as AmpC inh no detg inactive, NS1 function inh inactive, SARS PLP yeast inactive, AMA1-RON2 inh 12µM and AmpC inh detg inactive.
Screening O=C(NCCc1c[nH]c2ccccc12)c1ccc2c(c1)OCO2 returned AmpC inh no detg inactive, NS1 function inh inactive, SARS PLP yeast inactive, AMA1-RON2 inh inactive and AmpC inh detg inactive.
Cc1cc(C)c(Nc2cc(S(=O)(=O)O)c(N)c3c2C(=O)c2ccccc2C3=O)c(C)c1 was read as AmpC inh no detg inactive, NS1 function inh inactive, SARS PLP yeast inactive, AMA1-RON2 inh 28µM and AmpC inh detg inactive.
`CO/C=C\C=C/c1nnn(-c2ccc(Cl)cc2)n1` gave AmpC inh no detg 11µM, NS1 function inh inactive, SARS PLP yeast inactive, AMA1-RON2 inh inconclusive and AmpC inh detg inactive.
N#C/C(=C/c1ccc2c(c1)OCO2)C(=O)NCCc1c[nH]c2ccccc12 was read as AmpC inh no detg 0.28µM, NS1 function inh inactive, SARS PLP yeast inactive, AMA1-RON2 inh inconclusive and AmpC inh detg inactive.
Screening COc1ccc(-c2nc(C#N)c(N3CCCCCC3)o2)cc1 returned AmpC inh no detg 7.1µM, NS1 function inh inactive, SARS PLP yeast inactive, AMA1-RON2 inh inactive and AmpC inh detg inactive.
`CC(C)CCNC(=O)C1CCN(S(=O)(=O)c2cccc3nsnc23)CC1` gave AmpC inh detg inactive.
O=[N+]([O-])c1ccc(NN=Cc2ccc(O)cc2O)nc1 was read as AMA1-RON2 inh inactive.
COc1ccccc1NS(=O)(=O)c1ccc2c(c1)OCCO2 was read as AmpC inh no detg inactive, NS1 function inh inactive, SARS PLP yeast inactive, AMA1-RON2 inh inactive and AmpC inh detg inactive.
Screening Cc1c(Cl)cccc1NC(=O)CCn1nc(C)c2c(C)n(-c3ccccc3)nc2c1=O returned AmpC inh detg inactive.
For COc1cc2c(cc1NC(=O)Nc1ccc(F)cc1)oc1ccccc12 the results were AmpC inh no detg 14µM, NS1 function inh inactive, SARS PLP yeast inactive, AMA1-RON2 inh inactive and AmpC inh detg inconclusive.
COc1ccc(Nc2nc(-c3ccccc3O)nc3ccccc23)cc1 was read as AmpC inh no detg 2µM, NS1 function inh inactive, SARS PLP yeast inactive, AMA1-RON2 inh inactive and AmpC inh detg inactive.
For CC1=CCC2C(=O)N(c3nc(C)cc(C)n3)C(=O)C2C1 (stereo not given) the results were AmpC inh no detg inactive, NS1 function inh inactive, SARS PLP yeast inactive, AMA1-RON2 inh inactive and AmpC inh detg inactive.
Screening COc1ccc(CNC(=O)CCNS(=O)(=O)c2ccc3c(c2)CCCC(=O)N3)cc1 returned AmpC inh detg inactive.
CCCCCCN(C(=O)CCCCCN1C(=O)NC(c2ccc(C(C)(C)C)cc2)C(C(=O)OCc2ccccc2)=C1C)C(C(=O)NCCCC)c1ccc(OCC(=O)OC)c(C(=O)OC)c1 (stereo not given) was read as AmpC inh no detg inactive, NS1 function inh 8.91µM, SARS PLP yeast inactive and AmpC inh detg inactive.
`OCCN1CCN(Cc2cc(Cl)c3cccnc3c2O)CC1` gave AmpC inh no detg inactive, NS1 function inh inactive, SARS PLP yeast 17.8µM, AMA1-RON2 inh inactive and AmpC inh detg inactive.
For C=CCc1ccccc1OCCSc1nc(-c2ccccc2F)nc2cc(=O)[nH]n12 the results were AmpC inh detg inactive.
For Cc1cccc(N=Nc2ccc(N(C)C)cc2)c1 the results were AmpC inh no detg inactive, NS1 function inh inactive, SARS PLP yeast inactive, AMA1-RON2 inh 16µM and AmpC inh detg inactive.
`CCOC(=O)c1sc(NC(=O)Cn2nnc3sc4c(c3c2=O)CCC(C(C)(C)C)C4)nc1C` (stereo not given) gave AmpC inh no detg 3.5µM, NS1 function inh inactive, SARS PLP yeast inactive, AMA1-RON2 inh inactive and AmpC inh detg inactive.
For Cc1ccc(NC(=O)CSc2nc(=O)n(CCN3CCOCC3)c3c2CCC3)cc1Cl the results were AmpC inh detg inactive.
`C=CCn1c(O)c(N=NC(=S)Nc2ccccc2C)c2cc(S(=O)(=O)N3CCOCC3)ccc21` gave AmpC inh no detg inactive, NS1 function inh 13µM, SARS PLP yeast inactive, AMA1-RON2 inh inactive and AmpC inh detg inactive.
Screening COc1ccccc1CNC(=O)c1ccc2c(c1)nc(C)n2-c1ccccc1OC returned AmpC inh detg inactive.
CSc1ccc(/C=C/C(=O)c2c(O)cc(C)oc2=O)cc1 was read as AmpC inh no detg 28µM, NS1 function inh inconclusive, SARS PLP yeast inactive, AMA1-RON2 inh inactive and AmpC inh detg inactive.
For O=[N+]([O-])c1ccc(O)c(/C=N/NC(=S)Nc2ccc(Cl)cc2Cl)c1 the results were AmpC inh no detg inactive, NS1 function inh inactive, SARS PLP yeast inactive, AMA1-RON2 inh inactive and AmpC inh detg inactive.
`CN(C)c1ccc(N=c2sc3ccccc3n2C)cc1` gave AmpC inh no detg inactive, NS1 function inh inactive, SARS PLP yeast inactive, AMA1-RON2 inh 24µM and AmpC inh detg inactive.
`O=C(O)COc1ccc(/C=N/NC(=O)COc2nsnc2N2CCOCC2)cc1` gave AmpC inh no detg inactive, NS1 function inh inactive, SARS PLP yeast inactive, AMA1-RON2 inh inactive and AmpC inh detg inactive.
COc1cc(OC)c2c(-c3ccccc3)cc(=O)oc2c1C(CCN1CCCCC1)c1ccc2c(c1)OCO2 (stereo not given) was read as AmpC inh no detg inactive, NS1 function inh inactive, SARS PLP yeast inactive, AMA1-RON2 inh inactive and AmpC inh detg inactive.
`Cc1ccc(-n2c(SCC(=O)N/N=C/c3c(C)nn(-c4ccccc4)c3C)nc3ccccc3c2=O)cc1` gave AmpC inh no detg inactive, NS1 function inh inconclusive, AMA1-RON2 inh inactive and AmpC inh detg inconclusive.
`CC(=O)C1=C(c2ccc(Br)cc2)C(=O)c2ccccc2C1=O` gave AmpC inh no detg inactive, NS1 function inh inactive, SARS PLP yeast inactive, AMA1-RON2 inh 15.8µM and AmpC inh detg inconclusive.
Screening COc1ccc(CNC(=S)Nc2ccc(OC)cc2)cc1 returned AmpC inh no detg inactive, NS1 function inh inactive, SARS PLP yeast 11µM, AMA1-RON2 inh inactive and AmpC inh detg inactive.
For O=C(CSc1ccc(Br)c2cccc(Cl)c12)Nc1ccc(S(=O)(=O)Nc2nccs2)cc1 the results were AmpC inh no detg 2.51µM, NS1 function inh inactive, SARS PLP yeast inactive, AMA1-RON2 inh inactive and AmpC inh detg inactive.
`Cc1ccc(S(=O)(=O)N2CCN(CCC#N)CC2)cc1` gave AmpC inh no detg inactive, SARS PLP yeast inactive, AMA1-RON2 inh inactive and AmpC inh detg inactive.
For N=C(N)SCc1ccc(Cl)c2ccccc12 (tested in a mixture with another compound) the results were NS1 function inh inactive.
CC(C)CC1C(C#N)=C(N)OC2=C1C(=O)CC(c1ccccc1)C2 (stereo not given) was read as AmpC inh no detg 28µM, SARS PLP yeast inactive, AMA1-RON2 inh inactive and AmpC inh detg inconclusive.
